Here are results for 36 molecules from PubChem BioAssay (Tox21).

Values joined by “and” are separate entries in the source; they are usually repeats but may differ in a detail not shown here. Equal entries are not always repeated. Inconclusive results are not listed. The source holds several records for some structures; these can differ, active in one and inactive in another. Active and inactive are the calls of the source. Calls follow the shape of the dose curve; as a rule, active = well fitted curve in the direction sought with a large enough effect in the repeat runs; inconclusive = weak or mixed curves; inactive = no such curve, though single readings can be large; an effect the other way counts as inactive or inconclusive.

Assay [1] can be described thus: qHTS assay to identify small molecule agonists of the RXR signaling pathway - cell viability counter screen (AID 1159529). Also: nearly all actives have a fitted effect of over 50% in size. Also: potency is read from the fitted curve at half-maximal effect. The essentials:
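RXR-alpha-UAS-bla HEK 293T cells in medium with 2% charcoal-stripped FBS were pre-incubated 5 hr, then compound-treated 16 hr at 37 C. Viability was read by CellTiter-Glo luminescence in the same wells as the beta-lactamase assay, with tetraoctyl ammonium bromide as positive control.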

Assay [2] in a line: qHTS assay to identify small molecule antagonists of the retinoid acid receptor (RAR) signaling pathway - cell viability counter screen (AID 1159551). Also: nearly all actives have a fitted effect of over 35% in size. Also: potency is read from the fitted curve at half-maximal effect. The essentials:
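Luminescent ATP quantitation (CellTiter-Glo) gave cell viability in C3RL4 cells exposed to test chemicals for 6 h at 37 C alongside 1 uM final retinol.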

Assay [3] is described as follows: qHTS assay to identify small molecule antagonists of the retinoic acid receptor (RAR) signaling pathway (AID 1159552; also: nearly all actives have a fitted effect of over 50% in size; also: potency is read from the fitted curve at half-maximal effect). The gist of the method:
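Retinol signaling pathway inhibitors screened in C3RL4 RARE-luciferase reporter cells seeded overnight at 37 C, then compounds added with 1 uM (final) retinol as pathway substrate. After 6 hr at 37 C, luciferase luminescence read after 30 min at room temperature.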

The nature of assay [4]: qHTS assay to identify small molecule agonists of the retinoic acid receptor (RAR) signaling pathway (AID 1159553). Also: potency is read from the fitted curve at half-maximal effect. The gist of the method:
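Luminescence from a RARE-driven luciferase reporter in C3RL4 cells served as the read-out, measured after 30 min with detection reagent at room temperature. Compounds in DMSO were applied for 6 hr at 37 C following overnight seeding.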

The nature of assay [5]: qHTS assay to identify small molecule antagonists of the estrogen related receptor (ERR) signaling pathway from Tox21 library - cell viability counter screen (AID 1224834). Also: nearly all actives have a fitted effect of over 30% in size. Also: potency is read from the fitted curve at half-maximal effect. The essentials:
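Fluorescence from CellTiter-Fluor gives the viability read-out, taken 30 min after reagent addition. Before that, ERR cells seeded 6 h earlier were incubated with compounds for 17.5 h at 37 C.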

Assay [6] can be described thus: qHTS assay to identify small molecule agonists of the estrogen related receptor (ERR) signaling pathway (AID 1224820). The gist of the method: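 Cells: ERR line from NTP, 2,000/well. Pre-incubation 6 h, 37 C/5% CO2. Compound (DMSO) pin transfer, 18 h 37 C. One-Glo, 30 min RT, luminescence.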
Assay [7] is described as follows: qHTS assay to identify small molecule antagonists of the estrogen related receptor signaling pathway with the pleiotropic PPARgamma coactivator (PGC) cell viability counter screen (AID 1224822; also: series mostly up to about 46 µM). The gist of the method:
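Cells: PGC/ERR, 2,000/well, 1536-well format. Pre-incubation 6 h, 37 C/5% CO2. Compound exposure 17.5 h, 37 C. Detection: CellTiter-Fluor, 30 min, fluorescence.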

Assay [8] is described as follows: qHTS assay to identify small molecule agonists of the estrogen related receptor signaling pathway with the pleiotropic PPARgamma coactivator (PGC) (AID 1224823). The gist of the method: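 Steps: plate PGC/ERR cells at 2,000 cells/well; incubate 6 h, 37 C/5% CO2; pin-transfer compounds (DMSO); incubate 18 h, 37 C; add One-Glo; 30 min RT; read luminescence.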
Assay [9] can be described thus: qHTS assay to identify small molecule antagonists of the estrogen related receptor (ERR) signaling pathway (AID 1224819;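 also: luminescence from an ERR-driven luciferase reporter measured with One-Glo reagent; series mostly up to about 46 µM; nearly all actives have a fitted effect of over 50% in size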). The essentials:
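Seed ERR cells 2,000/well; rest 6 h at 37 C/5% CO2; pin compounds in DMSO; incubate 18 h at 37 C; add One-Glo; wait 30 min at room temperature; measure luminescence.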

For `S=C=NCc1ccccc1`, the Potency result in [1], in assay [2], in [3] and in [5] was “inactive” throughout. Further, the Potency in [4] was 69.3 µM (active).

For the molecule `CN(C)c1ccc(N(C)C)cc1`, the Potency entry in [1], in assay [2], in assay [3] and in [5] was “inactive” in each case. Besides, in assay [4], the Potency is 12.2 µM (active).

Regarding `C(=NC1CCCCC1)=NC1CCCCC1`, the Potency entry in assay [1], in assay [2], in [3] and in [4] was “inactive” throughout.

For `CCc1ccc(C(=O)NN(C(=O)c2cc(C)cc(C)c2)C(C)(C)C)cc1`, the Potency result in assay [1], in [2], in assay [3] and in [4] was “inactive” throughout. For the same molecule, the Potency in [5] was 8.63 µM (active).

Take `CCCCCCCCCC(=O)O[C@H]1CC[C@H]2[C@@H]3CCC4=CC(=O)CC[C@@H]4[C@H]3CC[C@]12C`: the Potency entry in [1], in assay [2], in assay [3], in [4] and in assay [5] was “inactive” in each case.

For `N#CCC#N`, the Potency entry in assay [1] and in assay [2] was “inactive” each time.

On to `COc1c(C(C)(C)C)cc([N+](=O)[O-])c(C)c1[N+](=O)[O-]`, for which the Potency entry in [1], in assay [2], in assay [3] and in assay [4] was “inactive” throughout.

For the molecule `OC(c1ccc(Cl)cc1)(c1ccc(Cl)cc1)c1cccnc1`, the Potency entry in assay [1], in assay [2], in assay [3] and in assay [4] was “inactive” each time.

In the case of `COc1nn(C(=O)NS(=O)(=O)c2ccccc2OC(F)(F)F)c(=O)n1C`, the Potency entry in [1], in [2], in assay [3], in [4] and in assay [5] was “inactive” throughout.

As for `C=CCOC(C)=O`, the Potency result in assay [1], in [2], in [3] and in assay [5] was “inactive” each time. In addition, the Potency in [4] is 75.9 µM (active).

As to `c1cc2ccc3cccc4ccc(c1)c2c34`, the Potency in assay [1] was 36.3 µM (active). Also, the Potency result in assay [2], in [3], in assay [4] and in assay [7] was “inactive” throughout. The call in assay [6] and in [8] was inactive.

On to `O=C(NCc1cccnc1)Nc1ccc([N+](=O)[O-])cc1`, for which the Potency entry in assay [1], in assay [2], in assay [3] and in [4] was “inactive” throughout.

On to `CCCCOC(=O)c1ccccc1C(=O)OCc1ccccc1`, for which the Potency result in [1], in assay [2], in assay [3], in assay [4], in assay [7] and in assay [5] was “inactive” each time. Besides, the outcome in assay [9], in [6] and in assay [8] was inactive.

Take `C=CC(=O)OC(C)(C)C`: the Potency result in assay [1], in assay [2], in [3], in assay [4] and in assay [5] was “inactive” in each case.

As to `O=C1NCN(c2ccccc2)C12CCN(CCCOc1ccc(F)cc1)CC2`, the Potency result in [1] and in assay [2] was “inactive” throughout.

As for `NS(=O)(=O)C(F)(F)C(F)(F)C(F)(F)C(F)(F)C(F)(F)C(F)(F)C(F)(F)C(F)(F)F`, the Potency entry in [1], in assay [2], in [3] and in assay [4] was “inactive” throughout.

For the molecule `CC(C)N(CCC(C(N)=O)(c1ccccc1)c1ccccn1)C(C)C` (centres undefined), the Potency entry in assay [1], in [2], in [3], in [4], in assay [7] and in assay [5] was “inactive” each time. Further, the result in [9] and in assay [6] was inactive.

Turning to `[O-][Cl+]O`, the Potency entry in assay [1], in assay [2], in [3], in assay [4] and in [5] was “inactive” in each case.

Take `CN1[C@@H]2CC[C@H]1CC(OC(=O)c1cc(Cl)cc(Cl)c1)C2` (some centres undefined): the Potency in assay [1] is 3.79 µM (active). The Potency result in assay [2], in assay [3] and in assay [4] was “inactive” throughout.

On to `O=C(O)COc1ccc(Cl)cc1`, for which the Potency result in [1], in assay [2], in [3] and in assay [4] was “inactive” each time.

As for `[CH3][Sn]([CH3])([Cl])[Cl]`, the Potency result in assay [1] and in assay [2] was “inactive” in each case. Further, the Potency in [3] was 55.4 µM (active) and 48.6 µM (active).

As to `CCOS(C)(=O)=O`, the Potency result in assay [1], in [2], in assay [3], in [4] and in [5] was “inactive” in each case.

Regarding `COc1ccc(-c2ccccc2)cc1NNC(=O)OC(C)C`, the Potency result in assay [1], in assay [2], in assay [3] and in assay [4] was “inactive” each time. In addition, the Potency in assay [5] is 63.7 µM (active).

On to `O=C(CCl)c1ccc(Cl)cc1Cl`, for which the Potency result in [1] was “inactive and 13.4 µM (active)”; in assay [3], 1.88 µM (active); in assay [5] it was “inactive and 21.1 µM (active)”. In addition, the Potency entry in [2] was “inactive”.

On to `II`, for which the Potency was 6.92 µM (active) in assay [1] and 68.6 µM (active) in assay [3]. Moreover, the Potency result in assay [4] is “inactive”.

As to `CC(C)(C)c1cc([N+](=O)[O-])cc([N+](=O)[O-])c1O`, the Potency entry in [1] and in assay [2] was “inactive” throughout. Besides, the Potency in [5] was 15.3 µM (active).

On to `Cc1c(F)c(F)c(COC(=O)C2C(/C=C(\Cl)C(F)(F)F)C2(C)C)c(F)c1F` (centres undefined), for which the Potency result in assay [1], in [2], in assay [4] and in assay [5] was “inactive” throughout.

Regarding `O=C(Nc1ccccc1)Nc1ccnc(Cl)c1`, the Potency entry in assay [2] and in assay [3] was “inactive” in each case.

Take `O=C(CBr)Nc1ccc(Cl)cc1C(=O)c1ccccc1F`: the Potency entry in assay [1], in assay [2] and in [5] was “inactive” throughout.

Consider `Cc1ccccc1C(=O)Nc1cccc(OC(C)C)c1`, for which the Potency entry in [2] is “inactive”.

Regarding `Nc1ccc(N=Nc2ccc(-c3ccc(N=Nc4c(S(=O)(=O)O)cc5cc(S(=O)(=O)O)c(N=Nc6ccccc6)c(O)c5c4N)cc3)cc2)c(N)c1`, the Potency entry in assay [1] and in assay [3] was “inactive” in each case. Besides, the Potency in assay [2] is 15.7 µM (active); in [5], 31.3 µM (active).

Turning to `C/C(=C\c1ccccc1)[N+](=O)[O-]`, the Potency entry in assay [1] and in [2] was “inactive” in each case. In addition, the Potency in [3] was 30.6 µM (active); in assay [5], 27.3 µM (active).

Consider `CC(C)(OO)c1ccccc1`, for which the Potency result in [1], in assay [2], in [3], in assay [4] and in [5] was “inactive” in each case.

With `IC(I)=C(I)I`, the Potency in assay [1] is 12.3 µM (active); in assay [2] it was 30.6 µM (active); in [3] it was 2.73 µM (active); in assay [5], 27.3 µM (active).

As to `C[C@@H]1CC[C@H]2[C@@H](C)C(=O)O[C@@H]3O[C@@]4(C)CC[C@@H]1[C@]32OO4`, the Potency result in assay [1], in assay [2] and in [5] was “inactive” each time.

In the case of `COC(C)(C)CCC[C@H](C)C/C=C/C(C)=C/C(=O)OC(C)C`, the Potency result in [1], in [2], in assay [3], in [4] and in assay [5] was “inactive” throughout.
